Inconclusive results are not listed. Active and inactive are the calls of the source. Calls come from the whole dose curve; as a rule, active = well fitted activation curve with a large enough effect in the signal ratio in the repeat runs, with a control signal flat (not every such curve was filed as active); inconclusive = weak or mixed curves; inactive = flat fitted curve, though single readings scatter; the % refers to the signal ratio.
assay: qHTS assay for small molecule activators of the heat shock response signaling pathway (AID 743210); conditions: HeLa HSE-bla reporter, beta-lactamase ratio, 5 h; series mostly up to 62.6 µM
Source text: U.S. Tox21 Program National Center for Advancing Translational Sciences [NCATS] NIH Chemical Genomics Center [NCGC] U.S. Environmental Protection Agency [EPA] National Institutes of Environmental Health Sciences [NIEHS] National Toxicology Program [NTP] U.S. Food and Drug Administration [FDA] Tox21 Assay Overview: Various chemicals, environmental and physiological stress conditions may lead to the activation of heat shock response/ unfolded protein response (HSR/UPR). There are three heat shock transcription factors (HSFs) (HSF-1, -2, and -4) mediating transcriptional regulation of the human HSR. To identify the compounds that activate HSR signaling, HSE-bla HeLa cell line (Invitrogen, Carlsbad, CA, USA) containing a beta-lactamase reporter gene under the control of the heat shock response elements was used to screen the Tox21 10K compound library.
Tox21 Assay Protocol Summary: The CellSensor HSE-bla HeLa cells (Invitrogen, Carlsbad, CA, USA) were dispensed at 1500 cells/6uL/well into 1536-well black wall/clear bottom plates using a Multidrop combi (Thermo Fisher Scientific, Waltham, MA) dispenser. After the assay plates were incubated at 37 C and 5% CO2 overnight, 23 nL of compounds dissolved in DMSO, positive controls or DMSO only was transferred to the assay plate by a Pintool station (Kalypsys, San Diego, CA). The plates were incubated at 37 C for 5 h. After 1 uL of LiveBLAzerTM B/G FRET substrate was added using a Flying Reagent Dispenser (Beckman Coulter, Indianapolis, IN, USA), the plates were incubated at room temperature for 2.5 h, and fluorescence intensity was measured by an Envision plate reader (PerkinElmer, Shelton, CT).

SMILES | outcome
O=C(OCC1CCC2OC2C1)C1CCC2OC2C1 (stereo not given) | inactive
O=C1c2ccccc2CCc2ccccc21 | inactive
COC(=O)c1cccnc1 | inactive
CC(=O)Oc1ccc(C)cc1 | inactive
CNC(=O)Oc1ccc2c(c1)[C@]1(C)CCN(C)[C@@H]1N2C | inactive
CCNc1ccccc1 | inactive
CN(C)c1ccc(Cc2ccc(N(C)C)cc2)cc1 | inactive
Nc1nc(N)nc(-c2ccccc2)n1 | inactive
C=CC(=O)OCCC(=O)O | inactive
CCO[Si](CCCN)(OCC)OCC | inactive
NCCCCCCN | inactive
COC(=O)CCCC(=O)OC | inactive
CCNc1cccc(C)c1 | inactive
CSc1ccc(Cl)cc1 | inactive
O=C(O)/C=C/C(=O)O | inactive
CCCCCCCCCCCCCCCCO | inactive
CC(C)=CCl | inactive
CC(C)CC(C)O (stereo not given) | inactive
O=c1[nH]cnc2[nH]ncc12 | inactive
CN(C)CCOC(=O)COc1ccc(Cl)cc1 | inactive

SMILES | outcome
C=C(C)[C@H]1CC=C(C)C(=O)C1 | inactive
Cc1ccc(C(C)C)c(O)c1 | inactive
CC(C)OC(=O)COc1ccc(Cl)cc1Cl | inactive
Nc1ccc(Cl)c(N)c1 | inactive
CNC(=S)N(C)C | inactive
COc1cc(OC)c(C(=O)CCCN2CCCC2)c(OC)c1 | inactive
O=C(O)CCCCCCCCC(=O)O | inactive
O=S(=O)(O)c1ccccc1 | inactive
CC(C)CC(=O)CC(C)CC(C)C (stereo not given) | inactive
CC1(C)NC(=O)NC1=O | inactive
CN1C(=O)CC[C@H]1c1cccnc1 | inactive
O=C(O)c1ccc(S(=O)(=O)N(Cl)Cl)cc1 | inactive
CCCCCCCCCCN | inactive
COc1ccc(N)c(C)c1 | inactive
N#Cc1ccccc1 | inactive
CC(C)(Oc1ccc(CCNC(=O)c2ccc(Cl)cc2)cc1)C(=O)O | inactive
CCNC(=S)NCC | inactive
CC(C)c1cccc(C(C)C)c1 | inactive
COc1ccc(C)cc1N | inactive
Clc1ccccn1 | inactive
